Bfl-1 Bim block = human Bim-Bfl-1 interaction inhibition; hit rate 0.12% among 190,000; Q16548; inhibition, % at 10 µM; Bead-based flow cytometry, Bim-Bfl-1 binding inhibition; AID 1008;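 also: 0% = wells without compound plus tracer and 100% = blocker peptide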
Bim-Bcl-2 = inhibitors of Bim-Bcl-2 interaction, human; P10415; Bead-based flow cytometry, Bim peptide-Bcl-2 binding; inhibition, % at 10 µM; hit rate 0.06% among 190,000; AID 950; in the data active = inhibition above about 40%;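 also: 0% = no compound wells with probe peptide and 100% = reference peptide inhibitor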
Target sequence (P10415 whole entry, looked up): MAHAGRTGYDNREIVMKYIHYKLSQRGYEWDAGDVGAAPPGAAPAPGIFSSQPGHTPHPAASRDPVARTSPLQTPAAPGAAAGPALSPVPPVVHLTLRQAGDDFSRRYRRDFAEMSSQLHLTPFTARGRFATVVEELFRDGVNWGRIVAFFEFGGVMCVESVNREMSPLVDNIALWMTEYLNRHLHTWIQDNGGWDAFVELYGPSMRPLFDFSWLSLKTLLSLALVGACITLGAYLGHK
Bim-Bcl-W = human Bim-Bcl-W interaction inhibition | Q92843 | bead-based flow cytometry, Bim peptide-Bcl-W binding | inhibition, % at 10 µM | hit rate 0.02% among 190,000;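 also: 0% = bound tracer without compound and 100% = peptide blocker; higher means less fluorescent Bim peptide bound to Bcl-W beads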
Bcl-XL Bim block = human Bim-Bcl-XL interaction inhibition; Bim peptide-Bcl-XL binding, bead flow cytometry, fluorescence; inhibition, % at 10 µM; hit rate 0.04% among 190,000; AID 1007; Q07817
Target sequence (Q07817 whole entry, looked up): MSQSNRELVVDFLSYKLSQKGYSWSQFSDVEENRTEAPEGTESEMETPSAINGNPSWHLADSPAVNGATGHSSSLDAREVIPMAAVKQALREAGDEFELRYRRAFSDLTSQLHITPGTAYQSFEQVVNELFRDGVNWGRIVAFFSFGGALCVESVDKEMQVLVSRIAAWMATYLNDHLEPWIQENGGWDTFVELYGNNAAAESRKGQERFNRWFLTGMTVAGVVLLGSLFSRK
Bcl-B Bim block = human Bim-Bcl-B interaction inhibition; bead-based flow cytometry, Bim peptide-Bcl-B binding; hit rate 0.073% among 190,000; AID 951; inhibition, % at 10 µM;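 also: 0% = tracer peptide without compound and 100% = reference inhibitor peptide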
* hit, by the source's call; x = no result given. Rows were chosen to be rich in hits. Some 0.19% of all compounds tested hit in one or more screens of this group. Rule as the data show it, unless noted: active = inhibition above about 40%.

SMILES	Bfl-1 Bim block	Bim-Bcl-2	Bim-Bcl-W	Bcl-XL Bim block	Bcl-B Bim block
O=C(NC1=NCCS1)NC12CC3CC(CC(C3)C1)C2	60*	84*	15	18	84*
CCCc1nnc(NC(=O)OCC)s1	-7	-2	0	0	-1
Cc1ccc(NC(=O)COc2ccccc2C(=O)NCCN(C)C)cc1	0	2	3	0	2
CC1Cc2ccccc2N1C(=O)c1ccc(N2CCCC2)c([N+](=O)[O-])c1 (configuration not stated)	14	56*	13	8	72*
COc1ccc(CCNC(=O)c2cc(-c3ccco3)on2)cc1OC	-3	1	1	0	0
O=C(CSc1ccc2nnc(-c3ccccn3)n2n1)Nc1nccs1	7	8	27	40*	24
CCOC(=O)N1CCN(c2cc(NCCC(=O)O)c3c4c(onc24)-c2ccccc2C3=O)CC1	43*	31	39	40*	38
S=C(NCCc1ccccc1)NCCc1ccccc1	44*	22	29	39	24
CCN1CCN(c2nc(S(=O)(=O)c3ccc(C)cc3)c(Cl)s2)CC1	-9	0	-3	-3	-3
COc1ccc(-c2cc(-c3n[nH]c(=S)n3-c3cccc4ccccc34)[nH]n2)cc1	-5	-3	-3	-1	-5
Cc1cc([N+](=O)[O-])nn1CCCC(=O)Nc1c(C)n(C)n(-c2ccccc2)c1=O	-4	-1	0	0	-1
COC(=O)c1cc(OC)c(OC)cc1NC(=O)Nc1cccc(C(C)=O)c1	62*	85*	3	10	77*
O=c1[nH]c(SCc2nc3ccccc3c(=O)n2-c2ccccc2C(F)(F)F)nc2ccccc12	34	23	35	41*	16
CCNC(=O)N1c2ccc(OCC)cc2C(C)=CC1(C)C	40*	24	18	33	20
O=C1C(Cl)=C(N2CCCCC2)C(=O)C(Cl)=C1c1cnc(N2CCCCC2)s1	91*	69*	85*	49*	52*
COc1ccccc1Cn1nnc2c(=O)[nH]c(C3CCN(C(=O)c4ccc(C)cc4)CC3)nc21	-1	-1	-2	-3	50*
Cc1ccc(/C=N/NC(=O)CSc2nnc(-c3ccc(Cl)cc3)n2-c2ccccc2)o1	0	0	-2	-4	48*
COc1ccc(C(=O)Nc2ccc(C(=O)OCC(=O)c3cccc4ccccc34)cc2)cc1	20	x	24	15	83*
CCOc1ccc(CNc2ccc(CNc3ncn[nH]3)cc2)cc1	-1	0	2	0	-1
CC1(C)C2CC=C(/C=N/NC(=S)NCCc3ccccc3)C1C2 (configuration not stated)	-3	1	1	0	1
Cc1ccc(C)c(NC(=O)COC(=O)CCCN=C2NS(=O)(=O)c3ccccc32)c1	-1	3	0	0	1
CC(C)c1nnc(NC(=O)c2cccc(NC(=O)C(F)(F)F)c2)s1	4	1	1	-2	-2
COCCN=c1scc(-c2ccco2)n1/N=C/c1ccc(O)c(O)c1O	41*	18	24	8	-10
O=C(N=Nc1c(O)[nH]c2ccc([N+](=O)[O-])cc12)c1cc(-c2ccccc2Cl)nc2ccccc12	-9	-2	-7	-4	-8
COc1ccc(C)cc1NC(=O)CCCN1C(=S)NC(C)(C)CC1C (configuration not stated)	-12	-5	-3	-7	-5
SMILES	Bfl-1 Bim block	Bim-Bcl-2	Bim-Bcl-W	Bcl-XL Bim block	Bcl-B Bim block
CN1c2cccc3cccc(c23)N(C)C1c1cccs1	13	0	6	2	-1
COc1ccccc1-n1c(-c2cc(-c3ccc(F)cc3)n[nH]2)n[nH]c1=S	38	44*	47*	16	24
Cc1ccc(NC(=O)C/C(N)=N/OC(=O)c2ccccc2)cc1	51*	73*	0	2	64*
Cn1c(=O)nc2n(Cc3ccccc3)c3cccc(Cl)c3cc-2c1=O	-8	-9	0	-11	-16
Cc1cc(=O)[nH]c(SCC(=O)OCc2ccccc2)c1C#N	-6	0	0	-1	-2
CCOC(=O)c1sc(/N=C/c2c(C)[nH]n(-c3ccccc3)c2=O)c(C#N)c1C	0	-2	-1	0	-1
Cc1cccc(N2C(S)=C(C#N)C(=O)NC2c2cccs2)c1 (configuration not stated)	42*	21	25	35	18
O=C(Oc1ccc(-c2cnc3ccccc3n2)cc1)c1cc([N+](=O)[O-])ccc1Cl	0	-7	1	-1	-9
CNc1ccc(Br)cc(C(=O)/C=C/c2cccc(OC)c2)c1=O	27	32	9	8	-19
C=CSc1sc(Cl)c(N2CCOCC2)c1[N+](=O)[O-]	-3	-3	-1	-3	-6
O=C(/C=C/c1cccc(OCc2ccccc2)c1)c1cccnc1	4	4	-1	-2	1
CCCN1C(=O)/C(=C\C=C2/Sc3ccccc3N2CC)SC1=S	5	9	-5	-2	-54
Cc1ccc(-c2ccc(CCC(=O)O)n2NC(=O)c2cccs2)cc1	x	92*	28	35	x
O=C(Nc1nnc(C2CC2)s1)C1Cc2ccccc2CN1S(=O)(=O)c1ccccc1F (configuration not stated)	x	77*	9	13	x
CCN(CC)S(=O)(=O)c1cccc(C(=O)N/N=C/c2ccc(O)c(O)c2O)c1	37	33	38	54*	43*
CCOC(=O)C1CCN(C(=O)Nc2ccc3nc(-c4ccco4)c(-c4ccco4)nc3c2)CC1	60*	35	38	19	15
C#CC(C)(CC)NC(=O)Cn1nnc(-c2cccc(C(F)(F)F)c2)n1 (configuration not stated)	-3	2	-2	-3	0
FC(F)(F)c1ccc(C2Nc3cccc4cccc(c34)N2)cc1	7	0	-1	0	7
CCOc1cc(/C=C2/N=C(C)C(C(=O)OC)=C2O)ccc1O	58*	59*	59*	34	44*
CCc1ccc(NC(=O)COC(=O)c2ccc(Cl)c(S(=O)(=O)N3CCCCCC3)c2)cc1	-16	-9	-3	-4	-4
Cc1cc(-c2csc(N)n2)c(C)n1C	20	36	30	21	70*
CN1/C(=C\C(=O)Nc2ccc(Cl)cc2)C(C)(C)c2ccccc21	39	26	27	40*	25
CCN1C/C(=C/c2cccc([N+](=O)[O-])c2)C(=O)/C(=C/c2cccc([N+](=O)[O-])c2)C1	18	1	1	-2	0
O=C(N/N=C/c1ccc(-c2ccccc2[N+](=O)[O-])o1)c1cncc(Br)c1	28	18	32	48*	24
Nc1nc2c(s1)CCc1c-2cnn1-c1ccccc1	41*	18	30	12	11
Cc1cc(-c2nnc(CCC(=O)NC(C)c3cccc4ccccc34)o2)no1 (configuration not stated)	44*	73*	11	17	78*
CC(=O)OCCCNc1cc(Sc2ccc(C)cc2)c2nonc2c1[N+](=O)[O-]	-3	0	1	-3	-10

Bioassay records from PubChem.
